SMILES strings stand for the structures. Among all 52,000 compounds or so, about 4,300 (8.3%) were called active. This excerpt belongs to a sample that is enriched for actives. Unmarked numbers belong to inactive results. Cut-off read from the data, not from the text of the source: active = survival mostly below about 52% (no sharp cut-off); inactive = mostly above about 56%.

This assay concerns DeltatarO mutant. The assay can be described thus: growth inhibition of S. aureus wild type versus tarO mutant, primary screen, teichoic acid synthesis inhibitors, RN4220, OD600 (AID 463173). The note with it: OD600, 18 h, active compounds read low, screened at 18.75 µg/mL (by protocol).
`O=C(CSc1nc2c(c(=O)[nH]1)CCC2)Nc1cccc(O)c1`: the survival was 86%.

Turning to `Cc1cc(C)c(NC(=O)Cn2c(=O)c3cccn3c3ccccc32)c(C)c1`, the survival is 51%.

Regarding `Cc1nn(-c2ccccc2)c(OC(=O)C(C)C)c1Sc1ccc(Cl)cc1`, the survival was 36% (active).

On to `Cc1cccc(N2CCN(c3ncnc4onc(C)c34)CC2C)c1` (centres undefined), for which the survival was 77%.

As for `CCCSCCCNC(=O)c1ccc2c(c1)sc1nc(-c3ccc(OCC)cc3)cn12`, the survival is 55%.

Take `COCCn1c(C)cc(O)c(C(c2ccc(OC)cc2)N2CCN(c3ccccc3)CC2)c1=O` (centres undefined): the survival is 58%.

For `COc1cc(C(=O)Nc2ccc3oc(-c4ccc(C)c(Br)c4)nc3c2)cc(OC)c1OC`, the survival was 93%.

In the case of `Cc1ccc(NC(=O)c2c(NC(=O)Cc3ccccc3)sc3c2CCCC3)cc1`, the survival is 28% (active).

With `Cc1ccc(-c2nn3c(C)nnc3c3ccccc23)cc1S(=O)(=O)NC(C)(C)CO`, the survival was 74%.

Regarding `COc1ccc(C2c3c(oc4ccccc4c3=O)C(=O)N2Cc2ccc3c(c2)OCO3)cc1` (centres undefined), the survival was 71%.

On to `O=C(CSc1nnc(-c2ccccc2)o1)N1CCCc2ccccc21`, for which the survival is 80%.

For `COc1ccc(NC(=O)c2csnn2)cc1Cl`, the survival was 86%.

As to `O/N=C1\CCCc2nnc3c(c21)CCCC3`, the survival is 101%.

Regarding `COc1nnc(-c2ccc(N3CCCCC3)c(NC(=O)c3ccccc3Cl)c2)c2ccccc12`, the survival was -1% (active).

Consider `CCCCn1c(SCC(=O)c2ccccc2)nc2sc3c(c2c1=O)CCCC3`, for which the survival is 44% (active).

Regarding `O=C1CC(c2nnc(Cc3ccc(F)cc3)o2)CN1c1ccccc1` (centres undefined), the survival was 134%.

In the case of `CCCN1C(=O)c2oc3cc(C)cc(C)c3c(=O)c2C1c1ccc(F)cc1` (centres undefined), the survival is 49% (active).

Regarding `COC(=O)c1ccc(NC(=O)Cn2cnc3c2c(=O)n(C)c(=O)n3C)cc1`, the survival was 80%.

Regarding `CCC(=O)N1CCc2cc(Br)cc(S(=O)(=O)N3CCC(C(=O)Nc4ccc(OC)cc4)CC3)c21`, the survival was 8% (active).

Take `CCCCN(CC)CCCNC(=O)c1cc2c(-c3ccc(OC)c(OC)c3)nn(C)c2s1`: the survival was 140%.

For `CCOc1ccc(NC(=O)Cn2c(=O)oc3cc(S(=O)(=O)N4CCCCCC4)ccc32)cc1`, the survival was 75%.

For `S=C(NCc1ccc2c(c1)OCO2)Nc1ccccc1`, the survival is 97%.

`Cn1c(SCC(=O)c2ccc(F)cc2)nnc1-c1ccccc1Br`: the survival was 57%.

Take `Cc1cc2oc(=O)c(CC(=O)O)c(C)c2c2occ(-c3ccc(F)cc3)c12`: the survival was 49%.

Consider `CC(C)(C)NC(=O)CSc1nc(-c2ccc(F)cc2)cc(C(F)(F)F)n1`, for which the survival is 72%.

With `COc1cc2nc(NCCC(C)C)n3nc(-c4ccccc4)nc3c2cc1OC`, the survival was 49%.

In the case of `O=C(Cn1ncc2c3ccccc3n(Cc3ccccc3F)c2c1=O)N1CCCCCC1`, the survival was 70%.

Consider `CCCCCn1c(CNC(=O)c2ccc(F)cc2)nc2ccccc21`, for which the survival is 68%.

In the case of `COc1cccc(CNC(=O)c2c(C)oc3ncnc(N4CCOCC4)c23)c1`, the survival was 87%.

With `COCCCn1c(=N)c(S(=O)(=O)c2ccccc2)cc2c(=O)n3cc(C)ccc3nc21`, the survival was 68%.

Consider `Cn1nnnc1SCCCNCc1ccccc1OCc1ccc(Cl)cc1`, for which the survival was 66%.

Turning to `C=C(C)CSc1nc2sc3c(c2c(=O)n1-c1ccccc1)CCC(C)C3` (centres undefined), the survival is 84%.

As to `Cc1ccc(Cn2c(=O)n(CC3CCC(C(=O)N4CCOCC4)CC3)c(=O)c3sccc32)cc1` (centres undefined), the survival was 75%.

Turning to `O=C(Cn1nc2c(cc1=O)CCCC2)NCc1ccccc1`, the survival was 105%.

Regarding `CCN(CC)CCCNC(=O)CCc1c(C)n(CC)c2cc(-c3ccccc3OC)nn2c1=O`, the survival was 92%.

Turning to `CCOc1ccc(C(CC(=O)Nc2ccc(C(=O)OC)cc2)N2Cc3ccccc3C2=O)cc1OC` (centres undefined), the survival is 73%.

Consider `COc1cc(OC)c(NS(=O)(=O)c2c(C(=O)N3CCC(C)CC3)c(C)n(C)c2C)cc1Cl`, for which the survival was 17% (active).

With `Cc1cc(C)c2c(n1)SCC(=O)N2CC(=O)Nc1ccc(C)c(C)c1`, the survival was 115%.

In the case of `COc1ccccc1CNC(=O)CCCc1nnc2n(CC(C)C)c(=O)c3sccc3n12`, the survival was 95%.

As for `CCCn1c(=O)c2sccc2n2c(CCCC(=O)Nc3ccc(Oc4ccc(Cl)cc4)cc3)nnc12`, the survival was 98%.

On to `Cc1ccc2nc(SCc3nc(-c4ccc(Cl)cc4)no3)[nH]c2c1`, for which the survival is 28% (active).

Consider `CNC(=S)N1C2CCC1CC(NC(=O)NC13CC4CC(CC(C4)C1)C3)C2` (centres undefined), for which the survival was 79%.

Take `CCn1c(=O)c(C(=O)Nc2ccc(C(C)=O)cc2)nc2ccccc21`: the survival was 81%.

`COc1cccc(CNC(=O)CSC2=Nc3ccccc3N=C(c3ccc(F)cc3)C2)c1`: the survival is 117%.

Turning to `Cc1c(C(=O)OCc2ccccc2)[nH]c2c1C(=O)CC(c1ccc(C(C)(C)C)cc1)C2` (centres undefined), the survival was 91%.

For `CCOC(=O)c1ccc(NC(=O)CSc2c(C(C)C)cnc3c2c(=O)n(C)c(=O)n3C)cc1`, the survival was 107%.

Consider `CCCOc1cccc(C2c3c(oc4ccc(F)cc4c3=O)C(=O)N2CCc2ccc(OC)cc2)c1` (centres undefined), for which the survival was 92%.

With `COc1ccccc1C(=O)Oc1c(Sc2ccccc2)c(C)nn1C(C)(C)C`, the survival is 87%.

Consider `N#CCCn1cc(CO)c(-c2ccccc2)n1`, for which the survival is 95%.

As to `COc1ccc(OC)c(NC(=O)c2c(NCc3sccc3C)sc3c2CCCCC3)c1`, the survival is 78%.

For the molecule `CC(=O)c1ccc(NC(=O)Cn2c(=O)cc(C)c3c(C)nn(-c4cccc(F)c4)c32)cc1`, the survival was 81%.

As to `CCOC(=O)c1ccc(NC(=O)c2cc(=O)c3ccc(C)c(C)c3o2)cc1`, the survival was 45% (active).

For the molecule `Cc1cccc(N2CCN(CCCNC(=O)c3sc4ncccc4c3-n3cccc3)CC2C)c1` (centres undefined), the survival is 105%.

Take `COC(=O)c1c(NC(=O)c2cccs2)sc2c1C(C(=O)OC)CC2` (centres undefined): the survival was 94%.

Values taken from PubChem BioAssay AID463173 (ICCB-Longwood Screening Facility, Harvard Medical School, 2010).
